From PubChem BioAssay (EPA / NIEHS)
Inconclusive results are not listed. Active and inactive are the calls of the source. The calls were made as follows: active = hit-call score of the fitted dose curve at least 0.9, where 1 is the maximum; inconclusive = response in the unintended direction; inactive = score below 0.9.

Assays:
[1] = target: bovine Dopamine Receptor (DR), Non-selective Binding, DRD1 (gene 281125) (UniProt Q95136); assay: NVS_GPCR_bDR_NonSelective: NovaScreen (NVS) G Protein-Coupled Receptor Assay for bovine Dopamine Receptor (DR), Non-selective Binding (AID 2283241)
Summary of the method: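 Filter-based radioligand binding with bovine striatal membrane, incubated 1 h; DMSO as negative baseline. Initial duplicate single-point test at 25 uM preceded concentration series for actives.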

[2] = target: rat Monoamine Oxidase, MAO-B, Peripheral (MAOBP), Maob (gene 25750) (UniProt P19643); assay: NVS_ENZ_rMAOBP: NovaScreen (NVS) Enzymatic Assay for rat Monoamine Oxidase, MAO-B, Peripheral (MAOBP) (AID 2283242)
Sequence of rat Monoamine Oxidase, MAO-B, Peripheral (MAOBP), Maob (gene 25750) (P19643 whole entry, looked up): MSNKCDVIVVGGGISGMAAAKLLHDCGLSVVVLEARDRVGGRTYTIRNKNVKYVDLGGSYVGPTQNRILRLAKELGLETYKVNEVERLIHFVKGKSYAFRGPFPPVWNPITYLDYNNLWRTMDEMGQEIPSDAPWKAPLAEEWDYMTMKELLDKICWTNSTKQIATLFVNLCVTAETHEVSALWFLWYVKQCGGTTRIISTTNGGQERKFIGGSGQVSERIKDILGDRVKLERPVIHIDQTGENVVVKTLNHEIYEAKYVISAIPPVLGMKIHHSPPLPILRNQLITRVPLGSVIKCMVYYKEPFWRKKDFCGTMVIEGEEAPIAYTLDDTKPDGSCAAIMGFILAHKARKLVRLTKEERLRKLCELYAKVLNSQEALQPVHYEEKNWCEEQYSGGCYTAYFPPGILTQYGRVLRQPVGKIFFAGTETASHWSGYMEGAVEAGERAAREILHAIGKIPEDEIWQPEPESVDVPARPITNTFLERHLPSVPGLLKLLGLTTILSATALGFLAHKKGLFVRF

[3] = system: guinea pig Muscarinic, Peripheral (Mperiperal) Receptor, Non-selective Binding, gene 100379235; assay: NVS_GPCR_gMPeripheral_NonSelective: NovaScreen (NVS) G Protein-Coupled Receptor Assay for guinea pig Muscarinic, Peripheral (Mperiperal) Receptor, Non-selective Binding (AID 2283250)
Summary of the method: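 Screened in duplicate at 25 uM, hits retested in concentration series to 50 uM max, using bladder membrane radioligand displacement from guinea pig. Filtration and scintillation counting 1 h post-dose, fitted relative to DMSO.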

[4] = target: guinea pig Opioid, Kappa 1 Receptor (OpiateK), OPRK1 (gene 100135587) (UniProt P41144); assay: NVS_GPCR_gOpiateK: NovaScreen (NVS) G Protein-Coupled Receptor Assay for guinea pig Opioid, Kappa 1 Receptor (OpiateK) (AID 2283252);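 also: radioligand displacement from kappa opioid receptor in guinea pig cerebellar membranes; active means reduced radioligand binding relative to DMSO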
Sequence of guinea pig Opioid, Kappa 1 Receptor (OpiateK), OPRK1 (gene 100135587) (P41144 whole entry, looked up): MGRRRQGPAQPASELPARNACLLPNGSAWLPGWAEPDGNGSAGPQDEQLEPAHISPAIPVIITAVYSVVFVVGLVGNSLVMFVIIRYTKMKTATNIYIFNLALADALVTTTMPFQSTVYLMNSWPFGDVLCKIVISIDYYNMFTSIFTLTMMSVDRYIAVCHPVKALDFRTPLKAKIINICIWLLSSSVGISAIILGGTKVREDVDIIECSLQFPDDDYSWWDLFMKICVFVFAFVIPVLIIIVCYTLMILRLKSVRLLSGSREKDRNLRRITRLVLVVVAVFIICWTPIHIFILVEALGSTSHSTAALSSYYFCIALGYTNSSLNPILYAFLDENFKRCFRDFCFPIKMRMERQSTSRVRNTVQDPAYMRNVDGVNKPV
Summary of the method: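 Radioligand competition binding using guinea pig cerebellum membrane fraction; 2 h exposure; filter radiodetection. Single concentration 25 uM (duplicate), follow-up concentration-response for actives.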

[5] = target: human Serotonin, 5-Hydroxytryptamine Receptor 7 (5HT7), HTR7 (gene 3363) (UniProt P34969); assay: NVS_GPCR_h5HT7: NovaScreen (NVS) G Protein-Coupled Receptor Assay for human Serotonin, 5-Hydroxytryptamine Receptor 7 (5HT7) (AID 2283255);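 also: hits reduce specific radioligand binding relative to DMSO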
Sequence of human Serotonin, 5-Hydroxytryptamine Receptor 7 (5HT7), HTR7 (gene 3363) (P34969 whole entry, looked up): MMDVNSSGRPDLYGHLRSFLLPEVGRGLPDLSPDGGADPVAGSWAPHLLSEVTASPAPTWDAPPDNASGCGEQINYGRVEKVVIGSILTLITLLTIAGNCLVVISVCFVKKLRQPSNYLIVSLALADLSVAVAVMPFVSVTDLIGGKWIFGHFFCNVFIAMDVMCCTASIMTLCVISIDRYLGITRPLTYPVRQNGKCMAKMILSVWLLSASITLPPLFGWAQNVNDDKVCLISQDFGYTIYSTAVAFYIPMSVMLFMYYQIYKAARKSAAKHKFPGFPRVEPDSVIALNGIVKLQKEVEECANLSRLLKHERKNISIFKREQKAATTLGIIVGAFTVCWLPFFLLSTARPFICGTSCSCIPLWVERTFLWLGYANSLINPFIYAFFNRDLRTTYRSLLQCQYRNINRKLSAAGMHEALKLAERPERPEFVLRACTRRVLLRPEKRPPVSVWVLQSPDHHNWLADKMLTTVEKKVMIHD
Summary of the method: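 Filter-bound radioactivity counted after 1 h, with loss of specific radioligand binding fitted against DMSO. Membrane protein came from CHO cells expressing human 5HT7. Chemicals were tested first at 25 uM in duplicate, then in concentration series if active.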

[6] = target: human Adrenergic, Alpha 2A Receptor (Adra2A), ADRA2A (gene 150) (UniProt P08913); assay: NVS_GPCR_hAdra2A: NovaScreen (NVS) G Protein-Coupled Receptor Assay for human Adrenergic, Alpha 2A Receptor (Adra2A) (AID 2283257)
Sequence of human Adrenergic, Alpha 2A Receptor (Adra2A), ADRA2A (gene 150) (P08913 whole entry, looked up): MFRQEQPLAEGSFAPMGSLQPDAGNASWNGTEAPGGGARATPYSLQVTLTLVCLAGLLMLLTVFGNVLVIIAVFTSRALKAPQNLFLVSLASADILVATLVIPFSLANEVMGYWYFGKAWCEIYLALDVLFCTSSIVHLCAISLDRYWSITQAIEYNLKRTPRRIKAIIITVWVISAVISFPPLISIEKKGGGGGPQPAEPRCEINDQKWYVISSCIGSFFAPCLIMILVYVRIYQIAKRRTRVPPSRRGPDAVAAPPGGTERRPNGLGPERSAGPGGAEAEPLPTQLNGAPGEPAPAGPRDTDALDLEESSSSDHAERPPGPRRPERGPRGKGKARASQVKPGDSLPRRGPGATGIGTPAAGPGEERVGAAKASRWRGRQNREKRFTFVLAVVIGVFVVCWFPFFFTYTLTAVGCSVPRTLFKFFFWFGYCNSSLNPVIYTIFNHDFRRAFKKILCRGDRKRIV
Summary of the method: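 Displacement of a specific radioligand from HT29 membrane protein was counted by filter scintillation after 1 h. Compounds were screened in duplicate at 25 uM, and actives were retested in concentration series. Fitting was positive-direction against DMSO.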

[7] = target: human Serotonin, 5-Hydroxytryptamine Receptor 5A (5HT5A), HTR5A (gene 3361) (UniProt P47898); assay: NVS_GPCR_h5HT5A: NovaScreen (NVS) G Protein-Coupled Receptor Assay for human Serotonin, 5-Hydroxytryptamine Receptor 5A (5HT5A) (AID 2283251)
Sequence of human Serotonin, 5-Hydroxytryptamine Receptor 5A (5HT5A), HTR5A (gene 3361) (P47898 whole entry, looked up): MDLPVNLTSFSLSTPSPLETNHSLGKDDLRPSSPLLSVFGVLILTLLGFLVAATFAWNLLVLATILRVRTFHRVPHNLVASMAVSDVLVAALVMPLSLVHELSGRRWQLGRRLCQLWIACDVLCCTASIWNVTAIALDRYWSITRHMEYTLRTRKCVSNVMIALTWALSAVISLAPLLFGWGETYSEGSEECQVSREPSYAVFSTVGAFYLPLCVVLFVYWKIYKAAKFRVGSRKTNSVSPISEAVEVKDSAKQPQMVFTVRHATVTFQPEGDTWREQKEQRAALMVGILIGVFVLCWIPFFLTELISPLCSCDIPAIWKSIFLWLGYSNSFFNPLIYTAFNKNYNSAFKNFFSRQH
Summary of the method: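 Membranes from HEK293 cells, radioligand binding read by filtration and scintillation after 1 h. Single-concentration duplicate testing at 25 uM, then concentration-response for actives; positive-direction fitting relative to DMSO.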

[8] = target: human Serotonin, 5-Hydroxytryptamine Receptor 2A (5HT2A), HTR2A (gene 3356) (UniProt P28223); assay: NVS_GPCR_h5HT2A: NovaScreen (NVS) G Protein-Coupled Receptor Assay for human Serotonin, 5-Hydroxytryptamine Receptor 2A (5HT2A) (AID 2283249)
Sequence of human Serotonin, 5-Hydroxytryptamine Receptor 2A (5HT2A), HTR2A (gene 3356) (P28223 whole entry, looked up): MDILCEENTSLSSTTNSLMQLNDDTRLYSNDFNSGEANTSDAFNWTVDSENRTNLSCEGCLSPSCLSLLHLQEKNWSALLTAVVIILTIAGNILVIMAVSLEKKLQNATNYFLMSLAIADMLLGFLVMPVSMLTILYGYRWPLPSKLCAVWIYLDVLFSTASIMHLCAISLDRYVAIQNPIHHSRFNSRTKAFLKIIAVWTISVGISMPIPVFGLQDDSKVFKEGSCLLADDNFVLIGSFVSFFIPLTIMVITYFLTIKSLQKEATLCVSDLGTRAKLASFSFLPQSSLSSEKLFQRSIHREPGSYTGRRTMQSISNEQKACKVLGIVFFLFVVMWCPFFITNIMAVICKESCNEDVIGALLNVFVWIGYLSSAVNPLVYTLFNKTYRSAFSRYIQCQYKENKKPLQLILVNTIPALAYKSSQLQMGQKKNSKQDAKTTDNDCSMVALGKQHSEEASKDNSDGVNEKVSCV
Summary of the method: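 Radioligand displacement on human cortex tissue extract, counted by filtration and scintillation 1.5 h post-dosing. Initial single-concentration screen at 25 uM in duplicate, concentration series in follow-up; DMSO as baseline.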

[9] = system: guinea pig Leukotriene B4 Receptor (LTB4), gene 100379538; assay: NVS_GPCR_gLTB4: NovaScreen (NVS) G Protein-Coupled Receptor Assay for guinea pig Leukotriene B4 Receptor (LTB4) (AID 2283247)
Summary of the method: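 Membranes from guinea pig spleen incubated 2 h with radioligand and compound; bound counts measured by filtration and scintillation. Screened first at 25 uM in duplicate, then actives titrated to a 50 uM top concentration relative to DMSO.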

[10] = target: Beta-2 adrenergic receptor (Homo sapiens) (UniProt P07550); assay: NVS_GPCR_hAdrb2: NovaScreen (NVS) G Protein-Coupled Receptor Assay for human Adrenergic, Beta 2 Receptor (Adrb2) (AID 2283261)
Sequence of Beta-2 adrenergic receptor (Homo sapiens) (P07550 whole entry, looked up): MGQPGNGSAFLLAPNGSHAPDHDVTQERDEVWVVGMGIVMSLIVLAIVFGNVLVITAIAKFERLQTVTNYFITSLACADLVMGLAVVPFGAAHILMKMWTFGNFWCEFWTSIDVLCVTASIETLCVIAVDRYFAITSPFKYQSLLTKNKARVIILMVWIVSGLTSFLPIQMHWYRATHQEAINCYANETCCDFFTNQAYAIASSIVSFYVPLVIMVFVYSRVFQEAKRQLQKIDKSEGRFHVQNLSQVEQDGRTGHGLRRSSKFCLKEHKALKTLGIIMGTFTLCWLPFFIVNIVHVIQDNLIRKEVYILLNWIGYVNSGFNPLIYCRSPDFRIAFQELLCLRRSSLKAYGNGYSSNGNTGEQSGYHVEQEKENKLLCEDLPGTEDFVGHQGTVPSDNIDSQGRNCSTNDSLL
Summary of the method: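 Compounds screened in duplicate at 25 uM, then actives in concentration series. Human beta-2 receptor from CHO material, cell-free; radioligand displacement after 1 h measured by filtration and scintillation against DMSO baseline.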

[11] = target: human Adrenergic, Alpha 2c Receptor (Adra2C), ADRA2C (gene 152) (UniProt P18825); assay: NVS_GPCR_hAdra2C: NovaScreen (NVS) G Protein-Coupled Receptor Assay for human Adrenergic, Alpha 2c Receptor (Adra2C) (AID 2283259)
Sequence of human Adrenergic, Alpha 2c Receptor (Adra2C), ADRA2C (gene 152) (P18825 whole entry, looked up): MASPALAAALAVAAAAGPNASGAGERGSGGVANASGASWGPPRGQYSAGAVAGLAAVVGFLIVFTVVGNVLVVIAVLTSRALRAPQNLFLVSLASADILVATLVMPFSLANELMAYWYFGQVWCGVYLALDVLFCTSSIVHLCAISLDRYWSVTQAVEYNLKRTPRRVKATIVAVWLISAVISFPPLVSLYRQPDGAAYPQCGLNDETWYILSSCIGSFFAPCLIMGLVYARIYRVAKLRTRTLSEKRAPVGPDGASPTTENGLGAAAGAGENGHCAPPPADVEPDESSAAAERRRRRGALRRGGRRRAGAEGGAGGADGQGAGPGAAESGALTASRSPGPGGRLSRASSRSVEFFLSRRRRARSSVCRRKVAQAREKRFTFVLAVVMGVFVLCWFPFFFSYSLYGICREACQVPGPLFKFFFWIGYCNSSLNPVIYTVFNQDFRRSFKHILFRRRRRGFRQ
Summary of the method: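 Screened first in duplicate at 25 uM, with actives then run as concentration series. Membranes from Sf9 cells were exposed for 1 h, and displacement of radioligand was counted after filtration, using DMSO as baseline.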

[12] = target: human Adenosine A1 Receptor (AdoRA1), ADORA1 (gene 134) (UniProt P30542); assay: NVS_GPCR_hAdoRA1: NovaScreen (NVS) G Protein-Coupled Receptor Assay for human Adenosine A1 Receptor (AdoRA1) (AID 2283254)
Sequence of human Adenosine A1 Receptor (AdoRA1), ADORA1 (gene 134) (P30542 whole entry, looked up): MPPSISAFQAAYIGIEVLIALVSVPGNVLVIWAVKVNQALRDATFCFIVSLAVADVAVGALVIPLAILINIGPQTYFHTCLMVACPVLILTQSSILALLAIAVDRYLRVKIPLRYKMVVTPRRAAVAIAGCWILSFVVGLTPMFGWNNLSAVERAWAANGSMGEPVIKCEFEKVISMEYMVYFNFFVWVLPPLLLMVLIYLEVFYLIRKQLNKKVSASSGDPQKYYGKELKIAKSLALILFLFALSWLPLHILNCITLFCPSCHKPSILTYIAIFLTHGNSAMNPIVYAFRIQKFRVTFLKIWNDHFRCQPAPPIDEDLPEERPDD
Summary of the method: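 Membranes from human cortical tissue were incubated with radioligand and test chemical for 1 hour, then filtered and counted. Activity was taken as signal loss relative to DMSO, screened at 25 uM in duplicate before concentration-response follow-up.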

[13] = target: human Adenosine A2a Receptor (AdoRA2a), ADORA2A (gene 135) (UniProt P29274); assay: NVS_GPCR_hAdoRA2a: NovaScreen (NVS) G Protein-Coupled Receptor Assay for human Adenosine A2a Receptor (AdoRA2a) (AID 2283256)
Sequence of human Adenosine A2a Receptor (AdoRA2a), ADORA2A (gene 135) (P29274 whole entry, looked up): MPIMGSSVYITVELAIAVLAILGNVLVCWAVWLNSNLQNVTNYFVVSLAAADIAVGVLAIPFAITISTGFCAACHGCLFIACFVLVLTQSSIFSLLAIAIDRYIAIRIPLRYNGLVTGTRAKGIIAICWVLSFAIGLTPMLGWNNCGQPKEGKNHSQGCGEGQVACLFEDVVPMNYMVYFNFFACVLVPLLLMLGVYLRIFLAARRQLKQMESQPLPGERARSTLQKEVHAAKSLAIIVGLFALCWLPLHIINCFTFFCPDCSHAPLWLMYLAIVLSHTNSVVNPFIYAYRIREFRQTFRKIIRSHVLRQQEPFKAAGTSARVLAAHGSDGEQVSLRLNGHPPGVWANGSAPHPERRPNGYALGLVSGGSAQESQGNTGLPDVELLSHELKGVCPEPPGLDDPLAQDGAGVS
Summary of the method: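 Compounds screened in duplicate at 25 uM, with actives followed up in concentration series, for displacement of a radioligand from HEK293-derived receptor protein. Bound counts read by filter scintillation at 1.5 hours, DMSO as baseline.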

[14] = target: human Adrenergic, Beta 1 Receptor (Adrb1), ADRB1 (gene 153) (UniProt P08588); assay: NVS_GPCR_hAdrb1: NovaScreen (NVS) G Protein-Coupled Receptor Assay for human Adrenergic, Beta 1 Receptor (Adrb1) (AID 2283258)
Summary of the method: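 Membranes/protein extracted from human neuroepithelioma cells, radioligand competition binding read by filtration and scintillation 2 h post-dose. Single 25 uM duplicate screen, then concentration-response follow-up; DMSO as negative control.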

[15] = target: human Serotonin, 5-Hydroxytryptamine Receptor 6 (5HT6), HTR6 (gene 3362) (UniProt P50406); assay: NVS_GPCR_h5HT6: NovaScreen (NVS) G Protein-Coupled Receptor Assay for human Serotonin, 5-Hydroxytryptamine Receptor 6 (5HT6) (AID 2283253)
Sequence of human Serotonin, 5-Hydroxytryptamine Receptor 6 (5HT6), HTR6 (gene 3362) (P50406 whole entry, looked up): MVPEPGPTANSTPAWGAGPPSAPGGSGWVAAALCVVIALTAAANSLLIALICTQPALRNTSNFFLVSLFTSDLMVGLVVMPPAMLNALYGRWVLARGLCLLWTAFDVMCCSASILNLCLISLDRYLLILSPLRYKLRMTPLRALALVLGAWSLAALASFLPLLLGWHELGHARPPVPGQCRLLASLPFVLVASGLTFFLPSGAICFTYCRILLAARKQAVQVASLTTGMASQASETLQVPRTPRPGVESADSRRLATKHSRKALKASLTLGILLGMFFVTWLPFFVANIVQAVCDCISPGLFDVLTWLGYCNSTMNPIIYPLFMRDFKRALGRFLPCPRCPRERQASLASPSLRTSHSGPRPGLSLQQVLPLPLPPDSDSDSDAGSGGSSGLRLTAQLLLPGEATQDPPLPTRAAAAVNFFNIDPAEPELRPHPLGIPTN
Summary of the method: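 Filter scintillation counting of radioligand displacement from HEK293-expressed 5HT6, 1 hour post-dose, with loss of signal relative to DMSO. Single 25 uM duplicates first, with concentration series for confirmation.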

For `CCCN(CC)CC1COC2(CCC(C(C)(C)C)CC2)O1` (stereo not given), the outcome [1] was “inactive”, the outcome [2] was “inactive” and the outcome [3] was “inactive”. For the same molecule, the AC50 [4] was 14.3 µM (active), the AC50 [5] was 8 µM (active) and the AC50 [6] was 3.99 µM (active).

With `OC(c1ccc(Cl)cc1)(c1ccc(Cl)cc1)C(Cl)(Cl)Cl` the outcome [7] was “inactive” and the outcome [5] was “inactive”.

In the case of `CC1(C)C(C(=O)OC(C#N)c2cccc(Oc3ccccc3)c2)C1(C)C` (stereo not given), the AC50 [7] was 25 µM (active) and the AC50 [5] was 25 µM (active).

`O=C1C2CC=CCC2C(=O)N1SC(Cl)(Cl)Cl` (stereo not given) was tested, and the outcome [8] was “inactive”, the outcome [3] was “inactive” and the outcome [7] was “inactive”. The AC50 [5] was 4.95 µM (active).

`CCOc1nc(F)cc2nc(S(=O)(=O)Nc3c(Cl)cccc3Cl)nn12` was tested, and the outcome [3] was “inactive”.

`CCN(CC)c1nc(C)cc(OP(=S)(OC)OC)n1` was tested, and the outcome [9] was “inactive”.

In the case of `CCN(CC)C(=O)C(C)Oc1cccc2ccccc12` (stereo not given), the outcome [9] was “inactive” and the AC50 [4] was 25 µM (active).

With `Nc1c(Cl)c(Cl)nc(C(=O)O)c1Cl` the outcome [10] was “inactive”.

For `Cn1c(-c2ccccc2)cc(-c2ccccc2)[n+]1C`, the AC50 [3] was 6.52 µM (active), the AC50 [4] was 12 µM (active) and the AC50 [5] was 14.8 µM (active). The AC50 [6] was 1.32 µM (active) and the AC50 [11] was 3.74 µM (active).

With `C=C(C)CN(CC)c1c([N+](=O)[O-])cc(C(F)(F)F)cc1[N+](=O)[O-]` the outcome [9] was “inactive”.

In the case of `Nc1cnn(-c2ccccc2)c(=O)c1Cl`, the AC50 [12] was 8.18 µM (active) and the AC50 [13] was 32.6 µM (active).

In the case of `COP(=O)(OC)O/C(C)=C/C(=O)N(C)C`, the outcome [3] was “inactive”.

In the case of `CC(C)Nc1nc(Cl)nc(NC(C)C)n1`, the AC50 [14] was 6.34 µM (active).

With `CO/N=C(/C1=NOCCO1)c1ccccc1Oc1ncnc(Oc2ccccc2Cl)c1F` the outcome [7] was “inactive”, the outcome [4] was “inactive” and the outcome [12] was “inactive”.

`CCOC(=O)C(C)OC(=O)c1cc(Oc2ccc(C(F)(F)F)cc2Cl)ccc1[N+](=O)[O-]` (stereo not given) was tested, and the AC50 [7] was 6.67 µM (active) and the AC50 [5] was 15.3 µM (active).

For `COC(=O)NS(=O)(=O)c1ccc(N)cc1`, the outcome [10] was “inactive”.

For `CCOc1cc(C(C)(C)C)ccc1C1COC(c2c(F)cccc2F)=N1` (stereo not given), the outcome [12] was “inactive”.

In the case of `COC(=O)N(C(=O)N1CO[C@@]2(C(=O)OC)Cc3cc(Cl)ccc3C2=N1)c1ccc(OC(F)(F)F)cc1`, the outcome [5] was “inactive”.

For `CC1(C)CON(Cc2ccccc2Cl)C1=O`, the outcome [11] was “inactive”.

For `CCCCC(O)(Cn1cncn1)c1ccc(Cl)cc1Cl` (stereo not given), the outcome [7] was “inactive”, the AC50 [4] was 17.8 µM (active) and the outcome [15] was “inactive”. The AC50 [5] was 16.6 µM (active).

`CN/C(=N\[N+](=O)[O-])NCc1cnc(Cl)s1` was tested, and the outcome [7] was “inactive”.

`CC1(C)C(C=C(Cl)Cl)C1C(=O)OC(C#N)c1cccc(Oc2ccccc2)c1` (stereo not given) was tested, and the outcome [7] was “inactive” and the AC50 [5] was 6.91 µM (active).
